Assay outcomes: PubChem, National Center for Advancing Translational Sciences (NCATS)
This is one part of a sample in which hits are shown more often than they occur.
Pf Dd2 growth = blocks in vitro growth of P. falciparum Dd2 | 120,000 compounds, 4.3% hits | Potency, µM (titrated, usually from 28.9 µM), actives largely listed as inhibitors | P. falciparum Dd2 growth, SYBR Green, 72 h; active = well fitted inhibition curve with a large enough effect; note: nearly all actives have a fitted effect of over 65% in size
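Readout: SYBR Green fluorescence, 485 nm excitation, 535 nm emission, after ~16 h lysis at 37C. Before that, Dd2-infected red cells (2.5% hematocrit) grew 72 h with compound, 29 uM top final concentration.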
A number is an active result; i = inactive; [ ] = remark or other dose.

SMILES	Pf Dd2 growth
CC1=C[C@@H](CNC(=O)COc2ccccc2)[C@H](C(C)C)C[C@H]1CC(=O)Nc1ccccn1	i
CCn1c(COc2ccc(Cl)cc2Cl)nc2ccccc21	i
CCCC1c2nccn2CCCN1C(=O)c1conc1C (configuration not stated)	i
COCCCN1CCc2c(n(Cc3ccccc3)n(-c3ccccc3)c2=O)C1	11.2µM
CC(C)Cc1nc(CN(C)C(=O)C2CCOc3ccccc3C2)no1 (configuration not stated)	i
CCCCNC(=O)Cc1csc2nc(C)c(-c3cc(C)n(-c4cccc(Cl)c4)n3)c(=O)n12	7.9µM
COCCNC(=O)c1ccc2c(c1)ncn2-c1cc(C)ccc1OC	i
COC1CCCOC12CCN(C(=O)CCn1c(C)nc3ccccc31)CC2 (configuration not stated)	i
O=C(N[C@@H]1CN(Cc2ccc(Br)o2)C[C@H]1CO)C1CC1	i
CCn1nccc1C(=O)N1CCC(Nc2nccnc2OC)CC1	i[5.79 µM]
O=C1OCC2(CCN(Cc3ccccc3O)C2)N1Cc1ccccc1 (configuration not stated)	10µM
CN(C)S(=O)(=O)N1CCCC(c2nc(-c3cnccn3)no2)CCNC(=O)CC1 (configuration not stated)	i
O=C(NCc1cccnc1)C1CCc2nnc(-c3ccc(Cl)nc3)n21 (configuration not stated)	i
Cc1ccc(Cn2cc(-c3ccncc3)cc2C(=O)O)cc1	i
CCN1C(=O)C2(CCN(S(=O)(=O)c3ccc(C)cc3)CC2)c2ccccc21	i
Cc1ccc(OC2(C(=O)N[C@H]3CCc4ccccc43)CCNCC2)cc1	7.94µM
Cc1nc(C2CC(NC(=O)c3ccc(C)c(N4CCNC4=O)c3)C2)cc(=O)[nH]1 (configuration not stated)	i
Cc1ccc(C#N)c(=O)n1CC(=O)Nc1ccccc1C(F)(F)F	i
CC(C)(C)CC(=O)Nc1ccc([C@@H](O)[C@H]2COCC(=O)N2Cc2ccc(F)cc2)cc1	i
Cc1ccc(Nc2c3c(nc4nncn24)CCC3)cc1	i
CCc1ncc(CN2CCCC23CCN(c2ccc(C(F)(F)F)cn2)CC3)cn1	7.94µM
CCOC(=O)c1ccc(N2C(=O)c3n[nH]c(C)c3C2c2ccc(C(C)(C)C)cc2)cc1 (configuration not stated)	i
Cc1oc2c(c1C(=O)NCCN(C)C)CN(CCc1ccccc1)CC2	i
CC(C)(C)C(=O)Nc1nc2c(s1)C[C@@H]1[C@](C)(CO)[C@H](O)CC[C@@]1(C)[C@@H]2CC(=O)NC1CC1	i
CC(=O)N1CC2(Cc3ccccc31)CN(C(=O)C1CC1)C2	i
SMILES	Pf Dd2 growth
CCc1cccc(NC(=O)Cn2c(=O)n(CC3CCC(C(=O)NCCc4ccccc4)CC3)c(=O)c3ccccc32)c1 (configuration not stated)	3.5µM
COc1ccc(C)cc1NC(=O)N1CCC(OC2CCN(S(C)(=O)=O)CC2)CC1	i
Cn1nccc1C(=O)N1CCCCCCNC(=O)[C@@H]2C[C@@H](c3nc(Cc4ccccc4)no3)C[C@@H]21	i
COc1ccc(NC(=O)c2ccco2)cc1NC(=O)C(C)(C)Oc1ccc(Cl)cc1	10µM
CC1=C(C(=O)OC(C)C)C(c2ccc([N+](=O)[O-])cc2)N2C(CC(=O)N3CCCC3)=CSC2=N1 (configuration not stated)	2.82µM
Cc1ccc(C(=O)N2CCN(c3nnc4cccc(C)n34)CC2)cc1F	i
CCC(=O)N1C(C(=O)NC(C)C)COC12CCC(C)CC2 (configuration not stated)	i
CCOc1ccccc1C(=O)NC1CCN(c2cnn(C)c(=O)c2)CC1	i
O=C(c1ccc(Cl)cc1)N1CCC(n2c(=O)[nH]c3ccccc32)CC1	i
Cc1sc2cc(C(=O)NCc3cccnc3)[nH]c2c1CN1CCCCC1	i
CNC(=O)[C@@H]1CN(Cc2cccc(Cl)c2F)C[C@H]1CO	i
COCCN(CCOC)S(=O)(=O)c1ccc(C(=O)Nc2sc3c(c2C(N)=O)CCCC3)cc1	i
O=C(c1ccc(Oc2ccccc2)cc1)N1CCNc2cnc(Nc3cccc(C(F)(F)F)c3)nc2C1	i
CCCCCS(=O)(=O)c1oc(-c2cccs2)nc1S(=O)(=O)c1ccc(C)cc1	i
COCCNC(=O)[C@@H]1C[C@H](Oc2ccccc2)CN1C(=O)CCc1ccccc1	i
Clc1cccc(-c2cnc([C@@H]3COCCN3C3CCCCC3)[nH]2)c1	11.2µM
Cc1ccc2oc(=O)c3cnn(CC(=O)Nc4ccc(Br)cc4C)c3c2c1	i
Cc1cc(C[C@@H]2COC[C@@H]2NC(=O)C2CCN(C(=O)C3CC3)CC2)on1	i
O=C(CN1CCOCC1)N1CC(F)(F)C[C@H]1c1nc(C2CC2)no1	i
CCc1ccc(CN(Cc2cn[nH]c2-c2ccc(OC)cc2)C(=O)Nc2cc(Cl)ccc2OC)cc1	12.6µM
Cc1cc(C)n(-c2nnc(Nc3ccc(C)c(Cl)c3)c3ccccc23)n1	i
Cc1cccc(NC(=O)N2C[C@@H](F)C[C@H]2C(=O)N2CCCCC2)c1C	i
COCCOCC1(CNCc2c(C)noc2C)C[C@@H](O)[C@@H](O)C1 (some centres not stated)	i
CCc1n[nH]c(CC2CCN(C(=O)c3ccnn3CC)CC2)n1	i
O=C(Nc1ccccc1)O[C@H]1COCCN(c2nc3ccccc3o2)C1	i
SMILES	Pf Dd2 growth
CCOC(=O)c1ccc(Nc2nc(N)c3cc(OC)c(OC)cc3n2)cc1	1.26µM
Cc1cc2c(cc1CNC1CC(C)(C)Cc3nc(C(C)(C)C)ncc31)OCO2 (configuration not stated)	i
CC1CCC(NC(=O)CN2C(=O)NC3(CCOCC3)C2=O)CC1 (configuration not stated)	i
Cc1cnc(C(=O)NC2C[C@H]3CC[C@@H](C2)N3C(=O)c2cccs2)cn1 (some centres not stated)	i
Cc1ccccc1CNC(=O)c1ccc(CSc2nc3cccnc3n2Cc2ccccc2)cc1	i
CC[C@H]1CN(C(=O)Nc2cccc(C(F)(F)F)c2)CC[C@H]1CC(=O)N1CCOCC1	i
O=C(NC1CCN(c2cc(C(F)(F)F)ncn2)CC1)c1ccc(F)cc1Cl	i
O=C1NC2(CCN(Cc3ccc(OC(F)(F)F)cc3)C2)COc2ccccc21 (configuration not stated)	i
Clc1ccc(-c2nc(C3CC3)nc3c2CCN(Cc2ccccc2)CC3)cc1	i
COc1cc(NC(=O)c2cc3n(n2)CC(c2ccc(Br)cc2)OC3)cc(OC)c1OC (configuration not stated)	i
O=C(O)COc1ccc(-c2nccc3c2C(=O)N(Cc2c[nH]c4ccccc24)CC(COc2cccc(N4CCOCC4)c2)O3)cc1 (configuration not stated)	i
O=C1NCC2(CCN(Cc3ccc(F)cc3)CC2)Oc2ccccc21	i
O=C(NCCc1cccnc1)c1cc2n(n1)CC(c1ccc(Br)cc1)OC2 (configuration not stated)	i
COc1cccc(-c2n[nH]c3c2C(c2ccccn2)N(C)C3=O)c1 (configuration not stated)	i
Cc1noc(C)c1[S+](=O)([O-])N1CCc2nc(C(C)C)nc(-c3ccc(O)cc3)c2C1	10µM
CCCCc1ncc(CN2CCCC(C(=O)Nc3ccccc3-c3ccc(OC)cc3)C2)[nH]1 (configuration not stated)	8.9µM
O=C(NC1CCN(c2cc(-c3cccs3)[nH]n2)C1)c1ccncc1 (configuration not stated)	i
CCOc1ccc(NC(=O)N(Cc2cn(CC)c3ccccc23)C2CCCCCC2)cc1	10µM
